HCMV inh: human cytomegalovirus inhibition. HFF cells, HCMV-luciferase reporter, 72 h; hits give low values. AID 1259415. hit rate 4.5% among 410,000. activity change, negative = inhibition, % at 57.5 µM; in the data active = activity change below about -60%; inconclusive = no clear call, values can overlap the other calls; inactive = above about -39%
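Luciferase read-out from HCMV-luciferase-infected HFFs (MOI 1 PFU/cell) 72 h post infection at 37C; compounds added after 16 h cell attachment; activity normalized between buffer-only basal and Salinomycin (10uM) inhibitor controls.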
Pf growth 96h: P. falciparum growth inhibition at 96 hours | P. falciparum luciferase reporter growth, 96 h | Potency, µM (highest dose often 28.7 µM), without a hit: at the top dose activity change, negative = inhibition, usual class: inhibitors | hit rate 6.9% among 320,000 | AID 504834; also: potency is read from the fitted curve at half-maximal effect
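Two-generation exposure (96 h) targets delayed-death phenotype. Reporter parasites carrying integrated firefly luciferase, in red cells at 2% hematocrit and 0.05% parasitemia final, kept at 37 C, 5% CO2; luminescence loss indicates inhibition.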
Pf growth 48h: inhibits P. falciparum growth in the first generation, 48 h; Potency, µM (highest dose often 28.7 µM), for the others: at the highest dose activity change, negative = inhibition, actives largely listed as inhibitors; P. falciparum luciferase growth in erythrocytes, 48 h; hit rate 5.9% among 310,000; also: potency is read from the fitted curve at half-maximal effect
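Read-out is firefly luciferase luminescence from an integrated reporter in P. falciparum, so falling signal marks reduced parasite growth. Infected erythrocytes were at 2% hematocrit and 0.1% parasitemia (final) in Albumax-supplemented RPMI 1640.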
HCV inh: HCV inhibition. Huh7.5.1 HCVcc-Cre infection, luciferase reporter, 44 h. Potency, µM (highest dose often 41.8 µM), for the others: top-dose activity change, negative = inhibition, hits mostly inhibitors. hit rate 3.4% among 340,000; also: potency is read from the fitted curve at half-maximal effect
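1,000 cells/well; 4 h culture; + compound; + HCVcc-Cre (~0.5 moi); 44 h; luciferase substrate, RT 15 min; read 15 sec.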
* hit, by the source's call; ? = inconclusive; . = no result given. Most compounds without a hit are left out; they make up all but 13% or so of the library. Unless noted, calls follow the shape of the dose curve; as a rule, active = well fitted inhibition curve with a large enough effect; inconclusive = small, poorly fitted or top-dose-only effect, or another doubt; inactive = no such curve, though single readings can be large or run the other way. % is scaled to controls: 0 for no effect and ±100 for the full control effect.

SMILES | HCMV inh | Pf growth 96h | Pf growth 48h | HCV inh
CCC(C)(C)n1nnnc1C(c1ccc(OC)c(OC)c1)N1CCN(c2ccc(F)cc2)CC1 (stereo unspecified) | -19 | . | 13µM* | -7%
O=[N+]([O-])c1ccc(N2CCN(S(=O)(=O)c3ccccc3[N+](=O)[O-])CC2)cc1NCc1cccnc1 | -12 | 10µM* | 8.3µM* | -19%
CCOc1ccc(CN2CCN(Cc3ccc4c(c3)c3ccccc3n4CC)CC2)cc1 | 101 | . | . | .
COc1ccc(C(=O)NCCc2ccccc2)cc1[N+](=O)[O-] | 7 | 18% | 45% | -8%
Cc1nc2ccccn2c1-c1csc(Nc2cccc(C(=O)O)c2)n1 | ? | 9% | 22% | 13%
COc1ccc(CNC(=O)CN2C(=O)CCn3nc(-c4ccccc4)cc32)c(OC)c1 | 6 | . | . | .
COc1ccc(C(C(=O)NC2CCCCC2)N(Cc2cccs2)C(=O)Cc2c[nH]c3ccccc23)cc1OC (stereo unspecified) | -40 | ? | 9.3µM* | ?
Cc1cccc(OCC(=O)Nc2ccc(S(=O)(=O)N3CCCC3)cc2)c1 | -21 | 36% | ? | -14%
CCc1nnc(NC(=O)CSCc2cc(=O)c3ccc(C)cc3[nH]2)s1 | 1 | . | . | .
CCOC1=CC(=O)N(CCN)C1 | -5 | . | . | .
COc1ccc(CCN(C(=O)C(F)(F)F)C(C(=O)NC2CCCCC2)c2ccc(C)s2)cc1 (stereo unspecified) | -8 | 8.3µM* | ? | -12%
COc1ccc(C)cc1-n1nnnc1SCn1nnc2ccccc2c1=O | -80* | 13% | . | ?
COC(=O)c1ccccc1NC(=S)N(Cc1ccc2c(c1)OCO2)Cc1cc2cc(OC)ccc2[nH]c1=O | ? | 31% | ? | 11µM*
O=C(CN1CCc2ccccc2C1)N1CCN(S(=O)(=O)c2ccccc2)CC1 | 18 | -19% | -9% | 2%
COc1ccc(/C=N/Nc2nc(Nc3ccccc3)nc(N3CCCC3)n2)cc1[N+](=O)[O-] | ? | -6% | 2.1µM* | ?
COc1ccc(C(=O)NCC(c2ccc3c(c2)OCO3)N2CCN(c3ccc(F)cc3)CC2)cc1 (stereo unspecified) | -2 | . | . | .
COc1ccc(OC)c(CNS(=O)(=O)c2ccc(-c3cc(C(F)(F)F)on3)s2)c1 | -70* | . | . | .
COc1ccc(CNC(=O)C2CCN(c3nc4ccc(C)cc4[nH]3)CC2)cc1 | 26 | . | . | .
Cc1nn(-c2ccccc2)c2nc(-c3ccncc3)cc(C(=O)NCc3ccco3)c12 | 87 | 10µM* | 3.7µM* | ?
CC(C)(C)NC(=O)c1ccc2nc(CCc3ccccc3)oc2c1 | 40 | . | . | .
CN(CC(=O)Nc1cccc(F)c1)C(=O)c1ccc(OCc2ccccc2)cc1 | -24 | 2% | ? | -25%
COc1cc(SC)ccc1C(=O)Nc1nc2ccccc2[nH]1 | -98* | 0.17µM* | ? | -15%
CN(c1ccc2c(-c3ccccn3)noc2n1)c1ccc(F)cc1F | 120 | . | . | .
COc1ccc([C@H]2CC(=O)C=C(c3cc(Cl)ccc3C)C2)cc1 | -36 | ? | 1% | -22%
CCNC(=O)c1ccc(NC(=O)CC2SC(N3CCCCC3)=NC2=O)cc1 (stereo unspecified) | 28 | 1% | 15% | 18%
SMILES | HCMV inh | Pf growth 96h | Pf growth 48h | HCV inh
CCOC(=O)c1ccccc1NC(=O)CSc1ccc(-c2sc(-c3ccccc3)nc2C)nn1 | 16 | . | . | .
CCc1ccc(C(=O)CCC(=O)Nc2cccc(S(=O)(=O)N3CCCCC3)c2)cc1 | -29 | ? | ? | 10µM*
Cc1ccccc1CCN(C(=O)Cn1nnc2ccccc21)C(C(=O)NC(C)(C)C)c1ccsc1 (stereo unspecified) | 0 | 1.2µM* | ? | 4%
CS(=O)(=O)N(CC(=O)NC1CCCCC1)Cc1ccc(F)cc1 | -19 | 2% | -2% | 10%
Cc1cc(NC(=O)c2cnn(-c3ccccc3)c2-n2cccc2)ccc1Br | -13 | . | . | .
Cc1ccc(C(=O)N2c3ccccc3CC2C)o1 (stereo unspecified) | 58 | 3.7µM* | 85% | 9%
COCCn1c(SCC(=O)c2c(-c3ccccc3)n(C)c3ccccc23)nnc1-c1ccncc1 | -36 | ? | ? | ?
CCN(CC)C(=O)C1CCN(C(=O)c2cnn(-c3ccccc3)c2-n2cccc2)CC1 | 16 | . | . | .
COc1ccc(NC(=O)c2c(NC(=O)c3ccc(Br)cc3)sc3c2CCCC3)cc1 | -63* | . | . | .
Cc1nn(-c2ccccc2)c2c1C(c1ccc([N+](=O)[O-])cc1)N1C(=N2)C(=O)Nc2ccccc21 (stereo unspecified) | 30 | 5.9µM* | ? | ?
Cc1cccc(-c2cc3nc(C)c(C)c(NCCCn4ccnc4)n3n2)c1 | -25 | ? | 1.7µM* | ?
CSc1nc(N)nc2c1ncn2CC(=O)N1CCN(Cc2c(C)cc(C)cc2C)CC1 | -30 | . | . | 1.4µM*
O=C(Cn1ncc2ccccc21)N1CCc2ccccc21 | 97 | 4.7µM* | 7% | 16%
Cc1cc(NC(=O)CCN2C(=O)c3ccccc3C2=O)no1 | 11 | ? | ? | 8%
CCN(CC)c1ccc(NS(=O)(=O)c2cc3[nH]c(=O)c(=O)[nH]c3cc2C)c(C)c1 | -3 | . | . | .
Cc1c(C(=O)NCCc2ccc(Cl)cc2)cccc1-n1cnc2cccnc21 | 0 | . | . | .
O=C(NCCCO)c1cc2c([nH]c3ccccc32)c(-c2ccccc2)n1 | -28 | 5.9µM* | ? | 10µM*
CC(=O)N1CCc2c(sc3c2c(=O)n(-c2ccccc2)c(=O)n3Cc2cccc(C(F)(F)F)c2)C1 | -19 | . | . | .
CCN1CCN(c2ccc(S(=O)(=O)N3CCCCC3)cc2NC(=O)COc2ccccc2)CC1 | -3 | ? | 12µM* | ?
COCCN1C(=O)C(=O)/C(=C(/O)c2ccc(OC(C)C)cc2)C1c1cccnc1 (stereo unspecified) | 12 | 15µM* | 5% | 7%
COc1ccc(-c2nc3ccccc3s2)cc1NC(=O)c1cccc([N+](=O)[O-])c1C | 49 | . | . | .
CC(C)c1ccccc1NC(=O)c1ccccc1NC(=O)C1CCCCC1 | 31 | 187% | 12µM* | -7%
CCCN1CCC(N(CCc2ccccc2)Cc2ccccc2)CC1 | -15 | 12µM* | ? | ?
CN(C[C@H](Cc1ccccc1)N(C[C@H](CC1CCCCC1)N(CCc1ccccc1)N=O)N=O)N=O | -4 | ? | -2% | 4%
O=C(/C(N=Nc1cccc(C(F)(F)F)c1)=C(/O)c1cccs1)C(F)(F)F | 163 | 5.2µM* | ? | ?
Cc1ccc2c(CN3CCN(S(=O)(=O)c4ccc(Cl)cc4)CC3)cc(=O)oc2c1C | -35 | ? | 4.1µM* | ?
CC1=C(C(=O)OC2CCCCCCC2)C(c2cccc(O)c2)NC(=O)N1 (stereo unspecified) | 43 | 12% | -15% | 9%

Assay outcomes from PubChem BioAssay.
